Test results: ChEMBL document CHEMBL4513216, “Probing the Open Global Health Chemical Diversity Library for Multistage-Active Starting Points for Next-Generation Antimalarials” (ACS Infect Dis, 2020)
The whole screen tested about 69,000 compounds, of which about 8,600 (12%) showed an effect of 50% or more. The full list was thinned out, with strong results kept by preference.

tested on: Plasmodium berghei; assay: Screen against P. berghei liver stage (PbLuc), transformed with Luciferase, at 10uM; assay type: functional, HepG2; settings: tested at 10 uM

Row | SMILES | INHIBITION [%]
1 | Cc1ccccc1CN(CCN(C)C)Cc1ccc(S(C)(=O)=O)cc1 | 40.4
2 | CC(C)Nc1nc2c(cc1C(=O)NCC1CC1)CCN(CC1CC1)CC2 | 71.4
3 | CC(=O)N1CCC(Cc2cnc(-n3ccnc3)cn2)CC1 | 17.1
4 | COc1c(F)cc(-c2cccc3c2OC(CN)C3)cc1F (configuration not stated) | 27.6
5 | O=C(CNC(=O)c1ccoc1)NCCOc1ccc2c(c1)CCC2 | -112
6 | CC(C)(C)NC(=O)CN1CCCN(Cc2ccc(C#N)cc2)CC1 | -7.77
7 | CC(C)C(NCc1ccc(Cn2cncn2)cc1)c1ccccc1 (configuration not stated) | -1.33
8 | Cc1cc(-c2cnc(C3CC3)nc2CN(C)C(=O)c2ccccn2)on1 | -25
9 | CNC(=O)[C@@H]1C[C@H]2CN(Cc3ccc(C)s3)C[C@H]2N1C(C)=O | 34.6
10 | Fc1ccccc1-c1nc(CNCCn2cccn2)cs1 | -58.7
11 | CN(C)C(=O)[C@@H]1CC[C@@H]2[C@@H](CCN2Cc2nccs2)O1 | -22.1
12 | COc1ccc(CCN(C)CCS(=O)(=O)c2ccc(Cl)cc2)cc1OC | 63.7
13 | COCC1CC2(CCNCC2)CN1Cc1csc(C)n1 (configuration not stated) | -15.3
14 | c1csc(CN2CCC3(CCOCC3COCC3CC3)CC2)n1 (configuration not stated) | -18.2
15 | CCN(Cc1ccccc1Cl)Cn1nc(C)c2c(C)onc2c1=O | 40.2
16 | O=C(CN1CCCCCC1)NCc1ccc2[nH]c(=O)[nH]c2c1 | -20.1
17 | O=C(Nc1ccccn1)N(CCO)Cc1ccccc1Br | 10.2
18 | c1cnc(-c2cnc(N3CCSCC3)nc2C2CCCO2)cn1 (configuration not stated) | 27.9
19 | O=C(CCO)N1CC[C@@H]2CN(C(=O)c3ccco3)CCO[C@@H]2C1 | 80
20 | CC(=O)N1CCN(C2CCCCc3ccccc32)CC1 (configuration not stated) | -1.16
21 | COc1ccc(CNCCc2cccc(C(N)=O)c2)cc1C | 11.8
22 | CC(=O)N1CCc2nnc(C3CCCN3CC3CCCCC3)n2CC1 (configuration not stated) | -5.71
23 | CCc1noc(CNc2ccc(F)cc2OCC2CC2)n1 | -29.9
24 | CCNc1cc2c(nn1)CCN(C(=O)Cc1c(C)nn(C)c1C)C2 | 15.5
25 | O=C(Cn1cnc2cc3c(cc21)OCCCO3)NC1CCCCC1 | 13.7
26 | CCn1ccc(-c2cc(C(=O)O)n3nc(C)c(Cl)c3n2)n1 | 12.3

Row | SMILES | INHIBITION [%]
27 | COc1ccccc1OCCC(=O)N1CCCC1Cn1cccn1 (configuration not stated) | 33.3
28 | COC(=O)CCn1ccc(=O)c2ccccc21 | 20.9
29 | Cc1nc(NCC2CC2)nc2c1COCC21CCN(C(=O)NC(C)C)C1 (configuration not stated) | 29.9
30 | Cc1ccoc1C(=O)N1CCO[C@H]2[C@H](OCC3CCOCC3)CC[C@@H]21 | -0.182
31 | Cc1cc(C)n(-c2ccc(C(C)NS(N)(=O)=O)cc2)n1 (configuration not stated) | 37.1
32 | Cc1cc(C2CCC2)nc(NCC(C)(C)N2CCCC2)n1 | 57.2
33 | CC(C)Oc1ccc(CNC(=O)CCN2C(=O)CCC2=O)cc1F | -38.75
34 | CC(C)c1ccc(CNC(C)c2ccc(S(C)(=O)=O)cc2)cc1 (configuration not stated) | 6.39
35 | CN(C)[C@@H]1CCN(c2ncccn2)[C@H]1Cc1ccncc1 | 26.8
36 | O=C1N(c2cncnc2)CCC12CCCN(Cc1ccccn1)C2 (configuration not stated) | -11.5
37 | c1cc2c(cc1Cn1cc(C3CCOC3)nn1)OCO2 (configuration not stated) | 17.6
38 | NC(=O)NC(=O)CCN(Cc1ccccc1)CC1CCOCC1 | 6.23
39 | O=C(NC1(c2nccs2)CCCC1)c1cc(C2CC2)[nH]n1 | 29.8
40 | CNC(=O)C1CN(C)CCN(CCCOc2ccccc2F)C1 (configuration not stated) | 8.72
41 | O=C(c1ccccc1)N1CCO[C@@H]2CN(Cc3ccc[nH]3)C[C@@H]2C1 | 35.8
42 | c1ccc(N2CCN(Cc3cnc(C4CCCCO4)nc3)CC2)cc1 (configuration not stated) | 21.1
43 | CC(C)=CCC1(CO)CCCN(S(=O)(=O)N2CCCC2)C1 (configuration not stated) | 91.2
44 | COCCC1(CNC(=O)Nc2ccnc(C)c2)CCCC1 | 57.4
45 | Cc1ccccc1N1CCCN(C(=O)CCc2cccnc2)CC1 | 59.2
46 | CCN(CC)S(=O)(=O)N1CC[C@H](c2ccccc2)[C@@H]2[C@H]1CCCCN2C | 73.1
47 | Cn1ccnc1CN1CCN(Cc2ccccc2)[C@@H]2CS(=O)(=O)C[C@@H]21 | 46.7
48 | O=C(Nc1ccccn1)NC1CCN(c2ccccc2OC(F)F)C1 (configuration not stated) | 67.8
49 | c1cnc(N2CCOC3(CCN(CC4CCOC4)CC3)C2)nc1 (configuration not stated) | 8.64
50 | CCc1nc(CNC2CCN(S(C)(=O)=O)CC2)cs1 | 28.3
51 | Cc1ncc(-c2ccncc2)c(C2CCN(C(=O)c3ccco3)CC2)n1 | -21
52 | O=C([C@H]1CCCO1)N1CC[C@H](O)[C@@H]1Cc1cccnc1 | 39.4
